Compounds with a hit are over-represented: about 3.5% of the library has one in this group of screens.
Pf apPOL block = Pf-apPOL DNA polymerase inhibition; Recombinant Pf-apPOL, molecular beacon fluorescence, 1.5 h; inhibition, % at 10 µM; 0.25% of 210,000 active; AID 1794808
mHTT CaM bind = mHTT-calmodulin interaction abrogation; P42858; AlphaScreen His-mHTT/GST-CaM binding, luminescence; inhibition, % at 15 µM; 3.6% of 190,000 active; AID 1671202;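 further: 0% = both proteins with DMSO and 100% = one protein alone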
The depositor's hits bear a star; nt = no result shown. No stated cut-off is given here; in the data, active means inhibition above about 50%; inactive means the rest.

SMILES	Pf apPOL block	mHTT CaM bind
COc1cc([N+](=O)[O-])ccc1NC(=O)c1cccc(Cl)c1	-6	-2
O=C(CSc1nnc(-c2ccccc2)c(-c2ccccc2)n1)N1CCCCC1	-3	13
C=CCn1c(=N)n(CC(=O)c2ccc(-c3ccccc3)cc2)c2ccccc21	-2	52*
CCN(Cc1ccccc1)C(=O)CN(C)S(=O)(=O)c1ccc2[nH]c3c(c2c1)CCCC3	-3	65*
Cc1ccc(S(=O)(=O)Nc2ccccc2-c2ccccc2)cc1	-52	-29
O=C(Oc1ccc2c(c1)OC(=Cc1ccco1)C2=O)c1ccco1	5	24
O=C(Nc1cccc(Cl)c1)c1cc([N+](=O)[O-])ccc1NCCO	1	94*
Cc1cc(C)cc(N2C(=O)c3ccccc3C2C(=O)NC2CCCC2)c1 (stereo not drawn)	-14	4
O[C@@H]1C[C@H](c2ccc(Cl)cc2)N(CC2CCCCC2)C[C@H]1n1cc(C2CC2)nn1	1	-11
CC1CCCCC1NC(=O)CNc1ccccc1-c1nc2ccccc2[nH]c1=O (stereo not drawn)	-3	-13
COc1ccccc1C1C(C#N)=C(N)Oc2cc(O)c(Cl)cc21 (stereo not drawn)	-1	14
O=C(NCc1ccccc1Cl)C1COCC(=O)N1Cc1ccccc1 (stereo not drawn)	-1	-15
O=C1[C@H](Cc2ccccc2)NCCCC[C@H](c2ccc(Cl)cc2)N1Cc1ccc(Cl)cc1	-6	11
COc1cc(C=C2SC(=O)NC2=N)ccc1O	-1	23
CC(Oc1ccccc1)C(=O)N1CCc2c(c(-c3nc(-c4ccccc4)no3)nn2C)C1 (stereo not drawn)	-2	8
Cc1cc2nc(C(=O)Nc3ccc(C#N)cc3)cc(C)n2n1	-3	5
COc1ccc(NC(=O)N(CCCN2CCOCC2)Cc2cccnc2)c(OC)c1	68*	-1
CCc1ccccc1N(C)C(=O)c1nn(-c2cc(OC)cc(OC)c2)c(=O)c2ccccc12	-7	7
O=C1Nc2ccc(Br)cc2/C1=C\c1c(Cl)cccc1Cl	3	100*
COc1ccccc1N1CCN(C(=O)COc2ccc(Br)cc2C)CC1	-4	23
CN(CC(=O)NCc1cccs1)c1nc2ccccc2s1	-14	-16
O=C(Nc1ccccc1)N1CCc2c(nc3cc(-c4ccccc4Cl)[nH]n3c2=O)C1	0	43
Cc1nc(N2CCOCC2)nc(N2CCCC2)c1[N+](=O)[O-]	-10	-2
CCOC1=NN(c2ccc([N+](=O)[O-])cc2)C(=O)/C1=C/c1ccc(Cl)c(Cl)c1	8	32
Cc1ccc(C)c(OCC(=O)N2CCN(c3ccccc3)CC2)c1	-5	-2
SMILES	Pf apPOL block	mHTT CaM bind
Cc1ccc(-c2ccnc3c(C(=O)NCc4ccccn4)cnn23)cc1C	-6	-8
Cc1ccc(-c2nccc(C3CCCN(C(=O)C4CC4)C3)n2)cc1 (stereo not drawn)	2	8
Cc1nc(Cn2cccc2C(=O)Nc2ccc(C)c(C)c2)no1	-1	-10
N=C1S/C(=C\c2ccc(-c3ccc(F)c(Cl)c3)o2)C(=O)N1c1nonc1N	0	51*
CN(CC(=O)NCc1ccc(F)cc1)S(=O)(=O)c1ccc2[nH]c3c(c2c1)CCCC3	-4	41
N#Cc1c(N=Cc2ccc(Br)s2)sc2c1CCCC2	nt	2
CCc1ccc(NC(=O)CSc2nnc(-c3ccco3)c(-c3ccco3)n2)cc1	0	92*
CC/C(=C\c1ccccc1)c1cccc2oc3ccccc3c12	1	-12
O=C(NCCOc1ccc(F)cc1)NCc1ccc(Cl)cc1	-20	-22
COc1ccc(C2/C=C\CN[C@@H](Cc3ccccc3)C(=O)N2Cc2ccc(F)cc2)cc1 (stereo partly drawn)	0	64*
Cc1ccc(SCCc2ccccn2)cc1	3	-15
CCOc1cc(/C=C2\C(=O)NN(c3ccc(C)c(C)c3)C2=O)cc(Cl)c1OCC	-2	63*
CC(=O)N1CCc2[nH]c3ccc(C(=O)NCc4ccc(F)cc4)cc3c2C1	4	72*
O=C(O)c1ccc2c(c1)C1C=CCC1C(c1ccccc1Br)N2 (stereo not drawn)	-1	23
CCOc1ccc(NC(=O)N2CC(CC)Oc3ccc(C)cc32)cc1 (stereo not drawn)	0	-1
Cc1ccc(C(=O)N2CCc3c(nc4cc(-c5ccccc5Cl)[nH]n4c3=O)C2)cn1	2	25
COc1ccc(N=C2NC(=O)S/C2=C\c2ccc(N(C)C)cc2)cc1	-49	17
COc1cc(OC)cc(C(=O)N2CCC(c3noc(-c4ccccc4OC)n3)CC2)c1	-2	8
Cc1noc(CNC(=O)C2CCN(C(=O)Cn3ccc4ccccc43)CC2)n1	-9	1
COc1cc(OC)c2ccc(=O)oc2c1C(CCN1CCN(c2ccccc2)CC1)c1ccc(N(C)C)cc1 (stereo not drawn)	-2	84*
COC(=O)c1ccc(OCC2c3cc(OC)c(OC)cc3CCN2C(=O)c2ccc(OC)cc2)cc1 (stereo not drawn)	-4	47
Cc1ccc(Nc2cc(C)c(O)c(C)c2)cc1	-5	84*
COC(=O)c1ccc(S(=O)(=O)NNc2ncnc3cc(C(C)(C)C)sc23)n1C	5	nt
CC1=NN(c2ccc(I)cc2)C(=O)/C1=C/c1ccc(N(C)C)cc1	-1	57*
O=C(NCCN1CCN(c2ccccc2)CC1)c1ccc2ccccc2c1	-14	-11
SMILES	Pf apPOL block	mHTT CaM bind
CCN(Cc1ccccc1)S(=O)(=O)c1ccc2c(c1)CC(C)N2C(C)=O (stereo not drawn)	-1	0
COc1ccc(-c2nc3cccnc3n2C2CCN(C(=O)NCc3ccc(F)cc3)C2)cc1 (stereo not drawn)	1	77*
CCOc1ccc(S(=O)(=O)N=C2C=C(Nc3ccc(OC)cc3)C(=O)c3ccccc32)cc1	0	89*
O=C(COc1ccccc1)N1N=C(c2ccc([N+](=O)[O-])cc2)CC1(O)C(F)(F)F (stereo not drawn)	4	20
CCn1cc(C(=O)NCC(OC)OC)c(=O)c2ccc(C)nc21	-4	1
O=C(c1cccn2c(=O)c3cc(Cl)ccc3nc12)N1CCN(c2ccc(Cl)cc2)CC1	2	-422
CC(Oc1cccc(Cl)c1)C(=O)N1CCN(c2ccc([N+](=O)[O-])cc2)CC1 (stereo not drawn)	-2	-1
COC(=O)c1ccccc1NC(=O)c1c(C)oc(C)c1S(=O)(=O)N(C)C	-8	-6
O=C(Nc1cccc(F)c1)c1ccc(N2CCC(NCc3cc(Cl)ccc3O)C2)nc1 (stereo not drawn)	-4	70*
COc1cccc(NS(=O)(=O)c2cccs2)c1	0	4
CCc1ccccc1NC(=O)Cn1cc2c(n1)CCCCC2	-6	-6
COc1ccc(-c2ccccc2)cc1NCc1ccccn1	-12	72*
Cc1ccc(C)c(S(=O)(=O)NCCC2CCN(C(=O)c3ccc(F)cc3)CC2)c1	2	61*
CC(C)c1ccc(C2C3CCCC=C3C(C#N)=C(N)C2(C#N)C#N)cc1 (stereo not drawn)	8	55*
CCN(CC)C(=O)CC(c1cc(OC)c(OC)c(OC)c1)c1c(OC)cc(OC)c2c(-c3ccccc3)cc(=O)oc12 (stereo not drawn)	9	69*
O=C(c1nccc2ccccc12)N1CCc2nc3cc(-c4ccccc4)[nH]n3c(=O)c2C1	0	56*
CCCCOc1ccc(C(=O)NC2(c3nc(C)no3)CCCCC2)cc1	1	-3
COc1cc(Br)c(/C=C(\C#N)c2nc3ccccc3[nH]2)cc1OC	-2	53*
COCCCNC(=O)N1CCCCCC1c1ccccc1Cl (stereo not drawn)	-1	-4

Screens deposited in PubChem BioAssay by University of Kansas High Throughput Screening Laboratory.
